The values that follow come from PubChem BioAssay (NCI).

Experiment in all cases: NCI-60 one-dose screen, 48 h (100 = growth as untreated, 0 = no growth, -100 = all killed)
What all share (conditions): 10 µM

In assay [1] the test system is NCI-H23 lung.
Assay [2] deals with NCI-H226 lung.
In assay [3] the test system is NCI-H322M lung.
Assay [4] concerns HOP-62 NSCLC.
Assay [5] has as its system NCI-H460 lung.
For assay [6], the system named is HOP-92 NSCLC.
The test system of assay [7] is A549/ATCC NSCLC.
The test system of assay [8] is 786-0 renal.
Assay [9] concerns COLO 205 colon.
In assay [10] the test system is DU-145 prostate.
Assay [11] concerns K-562 leukemia.
The test system of assay [12] is MALME-3M melanoma.
Assay [13] has as its system MDA-MB-231 breast.
The subject of assay [14] is SF-268 CNS.
The test system of assay [15] is SF-295 CNS.
The subject of assay [16] is SF-539 CNS.
Assay [17] has as its system UACC-257 melanoma.
In assay [18] the test system is M14 melanoma.
Assay [19] has as its system RXF 393 renal.
Assay [20] concerns NCI-H522 lung.

Each structure is given as a SMILES string. This is part of a sample that, as a whole, favours compounds with a hit. Of some 83,000 tested, about 20% had one in any assay.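 Step 1: grow cells in 96-well plates. Step 2: add test compound at a single concentration. Step 3: incubate 48 h. Step 4: record percent growth.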 A number with no mark means an inactive call. The source made the active and inactive calls. How the source made its calls: active means growth percent below 10; inactive means the rest.

For the compound `CCS(=O)(=O)c1cc(=O)[nH]c(=O)[nH]1`, the growth was 99.9% in assay [1]; 107% in assay [2]; 87.4% in [3]; 106% in assay [4]; 106% in assay [5]; 162% in assay [6]. Also, the growth in assay [7] was 102%; in [8], 100%; in assay [9], 113%; in [10], 109%; in [11] it was 128%; in assay [12], 56.9%. The growth in assay [13] is 101%; in assay [14], 105%; in assay [15], 122%; in [16], 111%; in assay [17], 44.4%; in [18] it was 87.1%.
On to `CC(C)OC(C(=O)O)c1ccccc1` (stereo not drawn), for which the growth in [1] is 101%; in assay [2], 108%; in assay [3], 117%; in assay [4], 91.1%; in assay [5] it was 109%; in [6], 81.3%. Moreover, the growth in assay [7] is 105%; in assay [9], 111%; in assay [10] it was 113%; in assay [11], 124%; in [12] it was 133%; in assay [13], 99.3%. Further, the growth in [19] was 117%; in assay [14] it was 104%; in [15] it was 138%; in assay [16], 102%; in assay [17], 116%.
Regarding `O=C(Cc1ccc(OCc2ccccc2)cc1)NCc1ccc2c(c1)OCO2`, the growth was 78.3% in assay [1]; 99.6% in assay [2]; 80.8% in assay [3]; 77.9% in assay [4]; 28.7% in [5]; 86.8% in assay [6]. Also, the growth was 58.2% in assay [7]; 88.7% in assay [8]; 84.6% in [10]; 27.6% in [11]; 46.6% in [12]; 82.8% in assay [13]. Moreover, the growth in assay [19] is 105%; in assay [14], 68.9%; in assay [15], -16.6% (active); in [16], 93.7%; in assay [18], 61.9%.
On to `Cc1ccc(C(=O)c2ccccc2)c(C)c1`, for which the growth in assay [1] is 99.6%; in [2], 104%; in assay [3], 105%; in assay [4], 95%; in assay [5], 110%; in assay [6] it was 111%. For the same compound, the growth in assay [7] was 110%; in assay [10], 104%; in assay [11] it was 125%; in [12] it was 120%; in assay [13], 97.8%; in assay [19], 116%. The growth in assay [14] was 102%; in [15] it was 136%; in [16] it was 98.9%; in assay [17] it was 112%.
`CCc1nn(Cc2ccccc2)c2nc(C)c(CCc3ccccc3)c(Cl)c12`: the growth in assay [1] is 101%; in assay [2], 90.7%; in assay [3], 79.5%; in assay [4], 104%; in [5] it was 90.8%; in assay [6], 9.07% (active). The growth was 85% in [8]; 110% in [9]; 102% in assay [10]; 61.1% in assay [11]; 75.5% in assay [12]; 99.7% in [13]. Further, the growth in assay [14] is 106%; in [15], 85.1%; in assay [16], 86.7%; in assay [18], 100%.
As to `O=C(O)C(Cc1ccccc1)C(=O)O`, the growth in [1] is 95.1%; in assay [2] it was 95.5%; in assay [3], 105%; in [4], 118%; in assay [5], 101%; in [20], 106%. Besides, the growth was 103% in assay [7]; 99.4% in [8]; 110% in assay [9]; 113% in assay [10]; 108% in [11]; 115% in [12]. Also, the growth in assay [13] was 104%; in [19], 104%; in [14] it was 110%; in assay [15] it was 98.1%; in assay [16], 102%; in [17] it was 108%. The growth in assay [18] was 104%.
With `CCCC1(c2ccccc2)NC(=O)NC1=O` (stereo not drawn), the growth in [1] was 110%; in assay [2], 97%; in [3] it was 124%; in assay [4], 102%; in assay [5] it was 109%; in [6], 78.4%. The growth is 119% in assay [7]; 114% in assay [9]; 108% in assay [10]; 135% in assay [11]; 121% in [12]; 95.2% in assay [13]. Moreover, the growth in assay [19] was 109%; in assay [14], 98.3%; in assay [15], 122%; in assay [16] it was 100%; in assay [17] it was 108%.
For the compound `COc1cc(-c2ccc(NC(=O)NC3CC3)c(OC)c2)ccc1NC(=O)NC1CC1`, the growth in assay [1] was 98.3%; in assay [2] it was 102%; in [3], 110%; in assay [4], 101%; in assay [5] it was 16.2%; in [20] it was -10.3% (active). The growth is 26.8% in assay [7]; 74% in assay [8]; 103% in assay [9]; 84.9% in [10]; 31.2% in assay [11]; 102% in [12]. Also, the growth is 71.1% in [13]; 73% in assay [19]; 62.8% in assay [14]; 75.9% in assay [15]; 67.2% in assay [16]; 26.5% in assay [17]. Also, the growth in assay [18] was 75.7%.
For the compound `CC(C)(N)COS(=O)(=O)O`, the growth in assay [1] is 116%; in [2], 104%; in assay [3] it was 115%; in assay [4] it was 98.3%; in assay [5] it was 103%; in [6], 87.6%. Further, the growth in [8] was 94.7%; in assay [9], 105%; in assay [10], 111%; in [11], 104%; in [12], 108%; in assay [13], 93.4%. Also, the growth in assay [19] was 110%; in assay [14], 92.7%; in [15], 101%; in assay [16] it was 99.3%; in [18] it was 98.1%.
Regarding `Oc1ccccc1O`, the growth in assay [1] was 97.7%; in assay [2], 102%; in assay [3] it was 91.2%; in assay [4] it was 95.9%; in assay [5], 100%; in [6], 90.5%. Besides, the growth in assay [7] was 78.1%; in [9] it was 93.8%; in assay [10], 106%; in assay [11], 112%; in assay [12], 138%; in [13], 63.9%. Further, the growth in assay [19] is 94.4%; in assay [14], 87.2%; in [15], 136%; in assay [16], 84.1%; in assay [17] it was 87.7%.
